The list is not random: actives were taken first. Their share in the collection is about 2.9%.
IP6K1 inh: inhibitors of human IP6K1; 140,000 compounds, 0.81% hits; IP6K1 kinase, ADP-Glo luminescence, 2 h; stronger effect = lower value; activity change, % (series mostly up to about 58 µM); AID 1645851; in the data active means activity change below about -25%; further: on the % scale 0 is the no-effect control and ±100 the full control effect
Target sequence (Q92551 whole entry, looked up): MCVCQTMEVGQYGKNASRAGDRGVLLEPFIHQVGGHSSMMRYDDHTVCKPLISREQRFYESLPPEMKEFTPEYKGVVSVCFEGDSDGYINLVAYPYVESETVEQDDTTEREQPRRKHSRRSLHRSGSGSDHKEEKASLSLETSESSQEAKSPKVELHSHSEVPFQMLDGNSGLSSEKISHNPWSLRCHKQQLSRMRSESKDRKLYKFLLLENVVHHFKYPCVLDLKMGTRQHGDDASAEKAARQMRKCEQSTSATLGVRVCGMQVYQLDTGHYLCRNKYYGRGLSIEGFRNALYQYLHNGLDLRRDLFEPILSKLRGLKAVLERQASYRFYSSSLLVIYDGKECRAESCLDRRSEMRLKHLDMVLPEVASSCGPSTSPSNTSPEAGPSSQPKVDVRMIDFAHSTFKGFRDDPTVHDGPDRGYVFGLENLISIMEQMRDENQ
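ADP-Glo luminescence measures ADP made by human IP6K1 during a 2 h RT reaction with ATP/IP6 (mix at 1.3 mM/130 uM); top library doses 57.5 and 19.1 uM final.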
SNCA viab count: counter-screen for SNCA expression inhibitors: cell viability. AID 1671193. Potency, µM (titrated, usually from 57.1 µM), without a hit: top-dose activity change, negative = cytotoxicity, usual class: cytotoxic. HEK-293-SNCA-luc viability, GF-AFC fluorescence, 24 h. 150,000 compounds, 0.12% hits;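 further: potency means the concentration at half of the fitted maximal effect; 0% = DMSO-treated cells and -100% = medium-only wells without cells; nearly all actives have a fitted effect of over 30% in size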
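Cytotoxicity counterscreen: after 24 h compound treatment of genome-edited SNCA-luciferase HEK-293 cells, live-cell protease substrate GF-AFC read by fluorescence after 30 min; activity scaled between DMSO (0%) and medium-only (-100%), curves Hill-fitted.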
SNCA expr inh: reduces expression of the alpha-synuclein gene; HEK-293 SNCA-luciferase knock-in, luminescence, 24 h; Potency, µM (doses to about 57.2 µM), for the others: top-dose activity change, negative = inhibition, usual class: inhibitors; 140,000 compounds, 0.17% hits; AID 1671194;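 further: potency means the concentration at half of the fitted maximal effect; plate controls were DMSO cells for no effect and cell-free wells for full effect; nearly all actives have a fitted effect of over 45% in size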
KDM5B inh: inhibitors of human KDM5B histone demethylase; Potency, µM (highest dose often 57.7 µM), most hits filed as inhibitors; KDM5B demethylase, FDH-coupled NADH fluorescence (FDH is formaldehyde dehydrogenase); 220,000 compounds, 2.6% hits; further: potency means the concentration at half of the fitted maximal effect; 0% is about no effect; nearly all actives have a fitted effect of over 70% in size
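Coupled FDH/NAD⁺ fluorescence readout. KDM5BΔAP 200 nM final; compound titration, 10 min RT preincubation; substrate mix 12.5 µM H3K4me3, 25 µM 2-OG, 50 µM Fe(II), 100 µM ascorbate, 0.25 mM NAD⁺, 0.25 U/mL FDH; ΔRFU over 30 min.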
Active calls of the source: *; ! = not confirmed by another sample; [ ] = remark or other dose. Unless noted, the call rests on the fitted dose curve; in most records, active means well fitted curve in the direction sought with a large enough effect; inconclusive means small, poorly fitted or top-dose-only effect, or another doubt; inactive means no such curve, though single readings can be large; an effect the other way counts as inactive or inconclusive.

Screening O=C(NC1CCCCC1)c1ccc2c(c1)sc1nc(-c3ccc(F)cc3)cn12 returned IP6K1 inh 13, SNCA viab count -9%, SNCA expr inh 20% and KDM5B inh inactive.
O=C(c1ccc2nc(-c3ccccc3)cn2c1)N1C[C@@H]2CCC[C@H]1C2 was read as IP6K1 inh 12, SNCA viab count -19%, SNCA expr inh 178% and KDM5B inh 22µM*.
`CC(=O)NC1(C)CCN(Cc2ccccc2-c2ccc3c(ccn3C)c2)C1` (centres undefined) gave IP6K1 inh -12, SNCA viab count -4%[87.6 µM], SNCA expr inh 9%[87.6 µM] and KDM5B inh 35µM*.
`Cc1ccc2c(C(=O)N3CCOCC3)cnn2c1` gave IP6K1 inh -11, SNCA viab count 2%[87.6 µM], SNCA expr inh 48%[87.6 µM] and KDM5B inh 32µM*.
`Cc1ccc(-c2nc(CSc3nnc(NCc4ccccc4)s3)co2)cc1` gave KDM5B inh inactive.
For Cc1ccc(NC(=O)N2CCc3c(c4ccccc4n3CC3CC3)C2)cc1 the results were IP6K1 inh 5, SNCA viab count 1%, SNCA expr inh 73% and KDM5B inh 22µM*.
Screening COc1cc2c(cc1OC)C(C[C@H]1CN(C(=O)N3CCOCC3)CC[C@H]1CC(=O)O)=NCC2 returned IP6K1 inh 4, SNCA viab count 3%, SNCA expr inh -10% and KDM5B inh inactive.
C[S+](=O)([O-])Nc1cccc(-c2cc3c(ccn3Cc3ccncc3)c(N3CCOCC3)n2)c1 was read as IP6K1 inh -20, SNCA viab count 1%, SNCA expr inh -7% and KDM5B inh 3.2µM*.
`Cc1nn2c(c1-c1ccccc1Oc1ccccc1)N(Cc1cccc(C#N)c1)CCC2` gave IP6K1 inh 4, SNCA viab count inconclusive, SNCA expr inh inconclusive and KDM5B inh 25µM*.
Screening CC(C)C[C@@H]1N[C@H](C(=O)O)Cc2cn(Cc3nccn3C)c3cccc1c23 returned IP6K1 inh 0, SNCA viab count 8%, SNCA expr inh -26% and KDM5B inh 32µM*.
Screening COC(=O)c1c(SC)nc2ccccc2c1OCc1cc(C)ccc1C returned IP6K1 inh 40, SNCA viab count 6%, SNCA expr inh inconclusive and KDM5B inh inactive.
For CN(C)c1ncc2c(n1)C(C)(C(=O)Nc1ccccc1)CCC2 (centres undefined) the results were IP6K1 inh -3, SNCA viab count -4%[87.6 µM], SNCA expr inh -21%[87.6 µM] and KDM5B inh 35µM*.
`CC(C)CCN1CCNC(=O)C1CC(=O)N(Cc1cnn(C)c1)C1CC1` (centres undefined) gave IP6K1 inh -6, SNCA viab count -4%, SNCA expr inh -10% and KDM5B inh 16µM*.
Screening CNC(=O)c1cc(C2CC2)nc2c1c(C1CCN([S+](=O)([O-])c3ccc(C)cc3)CC1)nn2C returned IP6K1 inh -4.
For Cc1nn2c(c1-c1ccccc1Oc1ccccc1)N(Cc1cccc(O)c1)CCC2 the results were IP6K1 inh 9, SNCA viab count inconclusive, SNCA expr inh inconclusive and KDM5B inh inconclusive.
O=C(NCC1CC1)c1ccc2c(c1)C1(CCN(CC3CC3)C1)CN2Cc1ccccc1 (centres undefined) was read as IP6K1 inh 11, SNCA viab count -5%[87.6 µM], SNCA expr inh -30%[87.6 µM] and KDM5B inh 28µM*.
CCS(=O)(=O)N1CCCCCCNC(=O)[C@@H]2C[C@@H](C(=O)N3CCN(c4ccccn4)CC3)C[C@@H]21 was read as IP6K1 inh 0, SNCA viab count 4%, SNCA expr inh -8% and KDM5B inh inconclusive.
CC(C)C(=O)NCC1CN(Cc2ccccc2)C(=O)c2c(ccnc2-c2ccc(OCC(=O)O)cc2)O1 (centres undefined) was read as IP6K1 inh 7, SNCA viab count inconclusive, SNCA expr inh 2.8µM* and KDM5B inh inconclusive.
For Cn1ncc2c(C(=O)Nc3ccc(Cl)cc3)cc(-c3cccc(F)c3)nc21 the results were IP6K1 inh 2.
`CCCCN(C)C(=O)CSc1nc2ccccc2nc1Cc1ccc(C)cc1` gave IP6K1 inh 26, SNCA viab count inconclusive, SNCA expr inh 14µM* and KDM5B inh inactive.
CCc1noc(-c2ccn3c(CNC(=O)c4nccc5ccccc45)nnc3c2)n1 was read as IP6K1 inh 6, SNCA viab count -4%, SNCA expr inh -8% and KDM5B inh inconclusive.
For CCCc1noc(-c2cccn3c(CNC(=O)C4CCCC4)nnc23)n1 the results were IP6K1 inh 8, SNCA viab count -4%, SNCA expr inh 10% and KDM5B inh 28µM*.

Screening results deposited in PubChem BioAssay by National Center for Advancing Translational Sciences (NCATS).
